TDP1 cell CPT – qHTS for Inhibitors of human tyrosyl-DNA phosphodiesterase 1 (TDP1): qHTS in cells in presence of CPT; chicken DT40 Tdp1-/-;hTDP1 cells + 20 nM CPT, ATP luminescence, 48 h; hit rate 12% among 420,000; Potency, µM (doses to about 46.2 µM), inactives show at the highest dose activity change, negative = growth inhibition, most hits filed as inhibitors; AID 686979, 2013; further: potency means the concentration at half of the fitted maximal effect; on the % scale 0 is the no-effect control and ±100 the full control effect; nearly all actives have a fitted effect of over 55% in size
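Cell growth measured by CellTiter-Glo luminescence after a minimum 48 h, 37 C compound exposure with 20 nM CPT in Tdp1-knockout DT40 cells stably expressing hTDP1, seeded 400/well; qHTS titration format.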
HepG2 viability – qHTS for Inhibitors of TGF-b: Cytotox Counterscreen | HepG2 CAGA-GFP viability, ATP luminescence, 18 h | Potency, µM (series often up to 46.1 µM), for the others: at the top dose activity change, negative = cytotoxicity, most hits filed as cytotoxic | hit rate 0.76% among 410,000 | AID 588856, 2011; further: potency means the concentration at half of the fitted maximal effect
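HepG2 CAGA-GFP cells (1000/well, DMEM with 1% FBS) received compound, then TGF-beta at 500 pg/mL final, and were incubated 18 hours at 37 degrees C. Viability was read by CellTiter-Glo luminescence. Media-only wells were set as complete cell-killing and DMSO as no toxicity.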
TGFb inhibitor – qHTS for Inhibitors of TGF-b; Potency, µM (top dose mostly 46.1 µM), for inactives: at the highest dose activity, negative = inhibition, usual class: inhibitors; HepG2 CAGA-GFP TGF-b/SMAD3 reporter, GFP fluorescence, 18 h; TGF-beta stimulated, 500 pg/mL final; hit rate 1.2% among 410,000; AID 588855, 2011; further: potency means the concentration at half of the fitted maximal effect; on the % scale 0 is the no-effect control and ±100 the full control effect; nearly all actives have a fitted effect of over 65% in size
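HEPG2 CAGA-GFP, 1000 cells/well; 2 h settle, 37 C; cpd via pin tool; TGF-b 500 pg/mL final; 18 h, 37 C; GFP imaging ex488/em500-530; %Activity normalised to -TGF-b and +DMSO controls; CRC fit, curve class.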
ASM inhibitor – Inhibitors of Secretory Acid Sphingomyelinase (S-ASM): qHTS | placental ASM, HMU-PC fluorogenic substrate, 60 min | Potency, µM (doses to about 57.5 µM), for inactives: at the top dose activity change, negative = inhibition, hits mostly inhibitors | hit rate 0.006% among 340,000 | AID 504937, 2011; further: potency means the concentration at half of the fitted maximal effect
Target sequence (P17405 47-631 limits assumed): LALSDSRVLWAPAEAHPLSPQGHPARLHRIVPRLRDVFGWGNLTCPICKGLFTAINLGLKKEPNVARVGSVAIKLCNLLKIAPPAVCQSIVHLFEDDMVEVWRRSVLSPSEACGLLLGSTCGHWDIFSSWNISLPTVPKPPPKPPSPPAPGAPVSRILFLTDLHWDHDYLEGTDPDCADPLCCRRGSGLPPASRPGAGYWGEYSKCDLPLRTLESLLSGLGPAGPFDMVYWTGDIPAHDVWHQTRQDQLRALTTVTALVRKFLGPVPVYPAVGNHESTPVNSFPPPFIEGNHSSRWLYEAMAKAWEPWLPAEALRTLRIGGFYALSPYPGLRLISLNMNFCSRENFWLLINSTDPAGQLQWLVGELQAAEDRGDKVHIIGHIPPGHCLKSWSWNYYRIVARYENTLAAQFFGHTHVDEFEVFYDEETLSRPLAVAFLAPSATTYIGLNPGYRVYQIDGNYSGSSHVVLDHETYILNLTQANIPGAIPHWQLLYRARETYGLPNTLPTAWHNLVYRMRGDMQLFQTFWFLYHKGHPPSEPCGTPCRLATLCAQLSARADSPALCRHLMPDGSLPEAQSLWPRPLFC
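HMU-PC0 cleavage (9 uM final) by human placental ASM, 60 min at 37 °C following 10 min compound exposure at RT; stopped at pH 10, fluorescence Ex 386/Em 447 nm.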
IL1B secr inh – qHTS for Inhibitors of Inflammasome Signaling: IL-1-beta AlphaLISA Primary Screen; THP-1 LPS/ATP IL-1B secretion, AlphaLISA, 16 h; hits give low values; activity change, % at 57.5 µM; hit rate 4.7% among 360,000; in the data active means activity change below about -50%; inconclusive means mostly about -30% to -49%; further: on the % scale 0 is the no-effect control and ±100 the full control effect
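Secreted IL-1B measured by AlphaLISA bead assay after 16 h compound exposure of THP-1 cells; compounds (final up to 57.5 uM) added 1 h before LPS (250 ng/mL) and ATP (1.25 mM) stimulation; lower signal means less secretion.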
TDP1 cell noCPT – qHTS for Inhibitors of human tyrosyl-DNA phosphodiesterase 1 (TDP1): qHTS in cells in absence of CPT; DT40 Tdp1-/- hTDP1 cells, no CPT, ATP luminescence, 48 h; Potency, µM (top dose mostly 46.2 µM), for the others: at the top dose activity change, negative = growth inhibition, most hits filed as inhibitors; hit rate 15% among 420,000; further: potency means the concentration at half of the fitted maximal effect; on the % scale 0 is the no-effect control and ±100 the full control effect; nearly all actives have a fitted effect of over 55% in size
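Seeded 400 DT40-hTDP1 cells/well (vehicle DMSO, no 20 nM CPT); pinned compounds; ≥48 hr at 37 °C; CellTiter-Glo luminescence as viability measure.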
* = called active by the depositor; i = inactive; ? = inconclusive; · = no result shown. Compounds with a hit are over-represented: about 19% of the library has one in this group of screens. Unless noted, the call rests on the fitted dose curve; in most records, active means well fitted curve in the direction sought with a large enough effect; inconclusive means small, poorly fitted or top-dose-only effect, or another doubt; inactive means no such curve, though single readings can be large; an effect the other way counts as inactive or inconclusive.

SMILES	TDP1 cell CPT	HepG2 viability	TGFb inhibitor	ASM inhibitor	IL1B secr inh	TDP1 cell noCPT
Cc1ccc(S(=O)(=O)n2nc(C)c(S(=O)(=O)N3CCC(C)CC3)c2C)cc1	-19%	-7%	-1%	·	·	4%
O=C(Nc1ccc(O)c2c(=O)cc(-c3cccc(Cl)c3)oc12)c1ccccc1Cl	?	-13%	-17%	-3%	-8	21µM*
CC(=O)Nc1ccc(S(=O)(=O)Nc2nc(CN3CCOCC3)nc3sc4c(c23)CCCC4)cc1	-5%	-27%	0%	1%	-4	?
CC(C)C(=O)Nc1cccc(NC(=S)NC(=O)c2ccc3c(c2)OCO3)c1	-20%	0%	-1%	-3%	i	-11%
CCOc1cc2c(C#N)c(N3CCCC3)nc(N)c2c(N)n1	-11%	0%	24%	68%	-13	-8%
CCOC(=O)c1ccccc1NC(=O)c1cc2c(s1)-c1ccccc1SC2	?	-2%	4%	·	·	?
CCN(Cc1ccccc1)S(=O)(=O)c1cc(Br)cc2c1N(C(=O)C1CC1)CC2	10µM*	-24%	?	·	·	8.2µM*
O=C(O)c1cccc(Nc2nc(-c3cccnc3)nc3ccccc23)c1	?	-2%	0%	0%	28	?
Cc1cccc(Cn2ccc(NC(=O)c3ccc4c(c3)OCO4)n2)c1	8%	-9%	-7%	0%	-52*	-27%
O=C(Cc1coc2ccc3ccccc3c12)NCc1ccccc1	?	-1%	-11%	-3%	13	?
Cc1ccc(/C=N/NC(=O)Cn2nc(C)c([N+](=O)[O-])c2C)o1	-5%	17%	-4%	-5%	3	-13%
CC(=O)N1c2ccccc2CC1C(=O)N1CCN(c2ccccc2F)CC1 (stereo unspecified)	?	-51%	-24%	·	·	-4%
COc1nn(-c2ccccc2)c(=O)c(Cl)c1Cl	5.2µM*	14µM*	14µM*	2%	-96*	4.6µM*
O=C(N/N=C1\CCc2ccccc21)c1ccccc1O	-24%	-71%	-18%	3%	i	23µM*
CCOc1ccc(NC(=O)C(=O)c2cc(C)n(-c3cc(C)cc(C)c3)c2C)cc1	?	-25%	14%	·	·	21µM*
COc1ccccc1C(=O)NC(=S)Nc1ccc(N2CCN(C(=O)c3ccco3)CC2)cc1	?	6%	2%	-9%	?	15µM*
CCCN(CCC)c1nn2c(=O)c(C(=O)NCc3cccc(OC)c3)cnc2s1	?	-33%	?	·	·	16µM*
CCc1ccc2[nH]c(=O)c(CN(Cc3ccccc3)Cc3nnnn3C(C)(C)C)cc2c1	14µM*	-87%	?	·	·	11µM*
COCCNC(=O)/C(C#N)=C/c1c(N2CCCCCC2)nc2c(C)cccn2c1=O	?	-31%	-22%	118%	-21	15µM*
COC(=O)c1ccc(NC(=O)CSC2=NCCN2)cc1	?	-34%	?	5%	-53*	15µM*
COc1cc(CNC(=O)c2cc(-c3cc(Cl)ccc3OC)n[nH]2)cc(OC)c1	?	-6%	-24%	·	-9	?
FC(F)(F)c1cc(CO[C@@H]2CCCN[C@@H]2c2ccccc2)cc(C(F)(F)F)c1	?	-99%	?	-2%	?	13µM*
COc1cccc(NC(=O)CN(C)C(=O)c2cc(-c3ccccc3)nc3ccccc23)c1	?	-26%	1%	·	?	?
CCN(CC)c1ccc(/C=C(/C#N)c2nc3ccc(C)cc3[nH]2)c(OC(C)C)c1	15µM*	-4%	176%	?	?	21µM*
Cc1cnc(CNc2cc(-c3ccccc3C)ncn2)cn1	1%	·	·	·	·	-4%
SMILES	TDP1 cell CPT	HepG2 viability	TGFb inhibitor	ASM inhibitor	IL1B secr inh	TDP1 cell noCPT
COc1ccccc1OCC(=O)Nc1nc(-c2ccc(S(=O)(=O)N3CCOCC3)cc2)cs1	21µM*	0%	-16%	-5%	11	13µM*
O=C(Cc1ccc(Cl)cc1)Nc1nnc2n1CCS2	-18%	-15%	1%	·	·	-13%
Cc1nc(Nc2cccc(F)c2)c2oc3ccccc3c2n1	?	-18%	0%	0%	-6	?
CC(=O)Nc1cc(-c2cccc(C(=O)N(C)C)c2)cn2c(-c3ccccc3)cnc12	?	-19%	-1%	·	-11	?
CC(C)OCCCN1CN(S(=O)(=O)c2ccccc2)c2nc3ccccc3nc21	-13%	0%	23%	9%	-27	?
Cc1ccc(S(=O)(=O)NCCC(=O)NNc2c(F)c(F)cc(F)c2F)cc1	2%	2%	-16%	-2%	-8	?
O=[N+]([O-])c1ccc(O)c(Nc2ncnc3ccc(Br)cc23)c1	-20%	-7%	-22%	-1%	27	12µM*
Cc1sc(NC(=O)CN(Cc2ccccc2)C(=O)C(C)C)c(C(N)=O)c1C	1.8µM*	-25%	?	4%	25	1.2µM*
CC(C)N(C(=O)[C@H]1C[C@H](CC(=O)NCCCn2ccnc2)C(=O)N2CCc3c([nH]c4ccc(Cl)cc34)[C@]12C)C(C)C	?	-18%	?	-1%	?	18µM*
CCCCn1c(N)c(N(CCOC)C(=O)CCS(=O)(=O)c2ccc(Cl)cc2)c(=O)[nH]c1=O	-9%	-18%	0%	12%	6	3%
CC1(Cc2ccc(Cl)c(Cl)c2)C(=O)Nc2c(Cl)ccc(Cl)c21 (stereo unspecified)	?	-100%	?	·	27	?
Cc1ccc(C(C(=O)NCCc2ccccc2)N(C(=O)c2csnn2)C2CC2)cc1 (stereo unspecified)	-15%	-1%	?	-5%	-6	?
Cc1nnc(C)c2c(C)n(-c3ccccc3)c(C)c12	23µM*	-40%	-4%	18%	21	23µM*
CCC(C)[C@H](NC(=O)Nc1ccccc1F)C(=O)O (stereo partly specified)	-3%	9%	-8%	5%	1	-18%
CCN(CC)C(=O)c1cccc(-c2csc(C(O)c3ccc(F)c(F)c3)n2)c1 (stereo unspecified)	23µM*	-24%	?	·	3	?

Source: PubChem BioAssay
